In PubChem BioAssay (NCATS):
Several values for one entry are separate records, joined by “and”; a condition that tells them apart may be missing. Identical values can stand only once. Inconclusive results are not listed. Activity calls are given as the source filed them. The call rests on the fitted dose curve; in most records, active means well fitted curve in the direction sought with a large enough effect; inconclusive means small, poorly fitted or top-dose-only effect, or another doubt; inactive means no such curve, though single readings can be large; an effect the other way counts as inactive or inconclusive.

Target: Cytochrome P450 3A7 (Homo sapiens) (UniProt P24462)
Sequence (P24462 whole entry, looked up): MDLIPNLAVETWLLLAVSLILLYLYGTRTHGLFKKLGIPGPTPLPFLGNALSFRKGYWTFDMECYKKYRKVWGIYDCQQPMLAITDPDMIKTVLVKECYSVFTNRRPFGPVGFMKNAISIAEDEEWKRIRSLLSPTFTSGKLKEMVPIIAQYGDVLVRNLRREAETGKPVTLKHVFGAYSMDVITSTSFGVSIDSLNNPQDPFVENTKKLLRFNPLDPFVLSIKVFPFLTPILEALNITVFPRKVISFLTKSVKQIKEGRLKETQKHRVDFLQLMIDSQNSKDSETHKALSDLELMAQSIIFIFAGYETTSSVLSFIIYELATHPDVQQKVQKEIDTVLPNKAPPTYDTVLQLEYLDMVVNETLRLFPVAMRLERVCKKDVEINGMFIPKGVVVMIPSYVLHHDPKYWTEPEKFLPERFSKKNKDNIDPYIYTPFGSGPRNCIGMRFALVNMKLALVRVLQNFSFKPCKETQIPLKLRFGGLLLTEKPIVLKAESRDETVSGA
Test: Cytochrome P450 family 3 subfamily A member 7 (CYP3A7) small molecule antagonists: luciferase biochemical qHTS assay (AID 1963596); further: nearly all actives have a fitted effect of over 40% in size; on activity change, negative = inhibition: on the % scale 0 is the no-effect control and ±100 the full control effect
Conditions: P450-Glo CYP3A7 enzyme luminescence, 1 h; series mostly up to 57.4 µM; activity change, negative = inhibition: at the top concentration
Summary of the method: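 In this luminescent screen, enzyme and proluciferin substrate meet test compound for 10 min before NADPH regeneration solution drives a 1 h room-temperature reaction; detection reagent halts turnover and luminescence is read 20 min later.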
Potency means the concentration at half of the fitted maximal effect.

Structure (SMILES)	activity change, negative = inhibition	Potency
COc1ccc(CCC(C)=O)cc1	-1.17% (inactive)	–
CC(=O)O[C@H]1C[C@@H]2CC[C@@H]3[C@H](CC[C@@]4(C)[C@H]3C[C@H]([N+]3(C)CCCCC3)[C@@H]4OC(C)=O)[C@@]2(C)C[C@@H]1N1CCCCC1	-8.56% (inactive)	–
Nc1ncn([C@@H]2O[C@H](CO)[C@@H](O)[C@H]2O)c(=O)n1	16.9% (inactive)	–
Cc1ccc(Cl)c(OCC(O)CNC(C)(C)C)c1 (configuration not stated)	-6.93% (inactive)	–
CNC(=O)Oc1ccc2c(c1)[C@]1(C)CCN(C)[C@@H]1N2C	2.79% (inactive)	–
CCCCOCCOC(=O)c1cccnc1	-4.05% (inactive)	–
CCn1c(=O)c(-c2ccn[nH]2)cc2c(C)nc(N)nc21	-10.3% (inactive)	–
COc1ccccc1O	12.9% [at 115 µM] (inactive)	–
CC[C@@H](CO)NCCN[C@@H](CC)CO	30.5% (inactive)	–
Nc1ccn(C2CO[C@H](CO)O2)c(=O)n1 (some centres not stated)	-22.5% (inactive)	–
COC(=O)c1nc(Cl)c(Cl)nc1N	16.7% (inactive)	–
COc1ccc(C(Cl)=C(c2ccc(OC)cc2)c2ccc(OC)cc2)cc1	-21.2% (inactive)	–
O=C(NCN1CCOCC1)c1cnccn1	-2.01% (inactive)	–
CC1(C)NC(=O)N(c2ccc([N+](=O)[O-])c(C(F)(F)F)c2)C1=O	-21.3% (inactive)	–
CCOc1ccccc1C(N)=O	9.1% (inactive)	–
CCCCCCCC(=O)[O-].CCCCCCCC(=O)[O-].[Zn+2]	-22.4% (inactive)	–
C[C@@H](N)C(=O)O	-1.56% (inactive)	–
Cc1ncc([N+](=O)[O-])n1C	-1.48% (inactive)	–
O=c1[nH]c(=O)c2[nH]c(=O)[nH]c2[nH]1	3.23% [at 11.5 µM] (inactive)	–
CCCOC(=O)c1ccc(O)cc1	-15.2% (inactive)	–

Structure (SMILES)	activity change, negative = inhibition	Potency
CCOC(=O)c1cccc(N)c1	–	27500 nM (active)
CC(C)NNC(=O)c1ccncc1	-27.1% (inactive)	–
Cc1cc(C(C)(C)C)c(O)c(C(C)(C)C)c1	-0.993% (inactive)	–
NS(=O)(=O)c1ccc(N2CCCCS2(=O)=O)cc1	-22.3% (inactive)	–
C[C@@H]1CCO[C@H]2Cn3cc(C(=O)NCc4ccc(F)cc4F)c(=O)c(O)c3C(=O)N12	1.8% (inactive)	–
CCn1cc(C(=O)O)c(=O)c2cnc(N3CCCC3)nc21	25.3% [at 11.5 µM] (inactive)	–
O=c1[nH]c(=O)n([C@H]2C[C@H](O)[C@@H](CO)O2)cc1C(F)(F)F	-14.1% (inactive)	–
CCCCc1nc2cc(C=CC(=O)NO)ccc2n1CCN(CC)CC	0% (inactive)	–
CCCCCCCC/C=C\CCCCCCCCN	13.8% (inactive)	–
COc1ccc([C@@H]2CC(=O)c3c(O)cc(O[C@@H]4O[C@H](CO[C@@H]5O[C@@H](C)[C@H](O)[C@@H](O)[C@@H]5O)[C@@H](O)[C@H](O)[C@@H]4O)cc3O2)cc1O	-12.6% (inactive)	–
CCNC(=O)Nc1ccc(Oc2ncnc(N)c2C=NOC)cc1Cl	-23% (inactive)	–
NNc1nncc2ccccc12	-12.7% [at 23.9 µM] (inactive)	–
C=C(C)C(=O)OCC(O)CO (configuration not stated)	4.35% (inactive)	–
CSc1cccc(Nc2ncc3cc(-c4c(Cl)cccc4Cl)c(=O)n(C)c3n2)c1	14.3% (inactive)	–
CC1(C)OC[C@@H]2O[C@@]3(C(=O)O)OC(C)(C)O[C@H]3[C@@H]2O1	-8.79% (inactive)	–
CCn1c(=O)c(-c2ccc(-c3cncs3)cc2Cl)cc2cnc(Nc3ccc(N4CCN(C)CC4)cc3)nc21	–	3010 nM (active)
O=C(O)CC1CCC(c2ccc(-c3ccc(Nc4ccc(C(F)(F)F)nc4)cn3)cc2)CC1 (configuration not stated)	0% (inactive)	–
NC1CCN(c2cccc(Cl)n2)CC1	-12.3% (inactive)	–
NC(=O)CCCCC1CCSS1 (configuration not stated)	-10.4% (inactive)	–
c1ccc2c(CC3=NCCN3)cccc2c1	-20.3% (inactive)	–

Tested on: not listed separately
Test: Viability qHTS for spleen associated tyrosine kinase inhibitor (SYKi) drug resistant MV4-11 cells (AID 1963824); further: nearly all actives have a fitted effect of over 35% in size
Conditions: SYKi-resistant MV4-11 viability, CellTiter-Glo, 72 h; series mostly up to 45 µM; viability, % of control: at the top concentration
Summary of the method: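 SYK-inhibitor-resistant MV4-11 AML cells were seeded at 500 per well onto compound and cultured 72 hours (37 °C, 5% CO2). CellTiter-Glo was then added, and after 10 min at room temperature, luminescence gave viability.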

Structure (SMILES)	viability, % of control	Potency
COc1ccc(CCC(C)=O)cc1	108% (inactive)	–
CC(=O)O[C@H]1C[C@@H]2CC[C@@H]3[C@H](CC[C@@]4(C)[C@H]3C[C@H]([N+]3(C)CCCCC3)[C@@H]4OC(C)=O)[C@@]2(C)C[C@@H]1N1CCCCC1	71% (inactive)	–
Nc1ncn([C@@H]2O[C@H](CO)[C@@H](O)[C@H]2O)c(=O)n1	–	1.66 µM (active)
Cc1ccc(Cl)c(OCC(O)CNC(C)(C)C)c1 (configuration not stated)	69.8% (inactive)	–
CNC(=O)Oc1ccc2c(c1)[C@]1(C)CCN(C)[C@@H]1N2C	98.5% (inactive)	–
CCCCOCCOC(=O)c1cccnc1	75.2% (inactive)	–
CCn1c(=O)c(-c2ccn[nH]2)cc2c(C)nc(N)nc21	–	2.91 µM (active)
COc1ccccc1O	77.9% [at 91.9 µM] (inactive)	–
CC[C@@H](CO)NCCN[C@@H](CC)CO	76.5% (inactive)	–
COC(=O)c1nc(Cl)c(Cl)nc1N	–	0.596 µM (active)
COc1ccc(C(Cl)=C(c2ccc(OC)cc2)c2ccc(OC)cc2)cc1	76.8% (inactive)	–
O=C(NCN1CCOCC1)c1cnccn1	110% (inactive)	–
CCOc1ccccc1C(N)=O	–	9.44 µM (active)
CCCCCCCC(=O)[O-].CCCCCCCC(=O)[O-].[Zn+2]	83.3% (inactive)	–
C[C@@H](N)C(=O)O	76.8% (inactive)	–
Cc1ncc([N+](=O)[O-])n1C	94.5% (inactive)	–

Structure (SMILES)	viability, % of control	Potency
O=c1[nH]c(=O)c2[nH]c(=O)[nH]c2[nH]1	120% [at 9.25 µM] (inactive)	–
CCCOC(=O)c1ccc(O)cc1	–	0.0863 µM (active)
CCOC(=O)c1cccc(N)c1	79.4% (inactive)	–
CC(C)NNC(=O)c1ccncc1	78% (inactive)	–
Cc1cc(C(C)(C)C)c(O)c(C(C)(C)C)c1	85.3% (inactive)	–
NS(=O)(=O)c1ccc(N2CCCCS2(=O)=O)cc1	85.4% (inactive)	–
CCn1cc(C(=O)O)c(=O)c2cnc(N3CCCC3)nc21	103% [at 9.25 µM] (inactive)	–
O=c1[nH]c(=O)n([C@H]2C[C@H](O)[C@@H](CO)O2)cc1C(F)(F)F	–	2.11 µM (active) and 2.35 µM (active)
CCCCCCCC/C=C\CCCCCCCCN	101% (inactive)	–
C=C(C)C(=O)OCC(O)CO (configuration not stated)	92.1% (inactive)	–
CC1(C)OC[C@@H]2O[C@@]3(C(=O)O)OC(C)(C)O[C@H]3[C@@H]2O1	92.2% (inactive)	–
CCn1c(=O)c(-c2ccc(-c3cncs3)cc2Cl)cc2cnc(Nc3ccc(N4CCN(C)CC4)cc3)nc21	–	0.461 µM (active)
O=C(O)CC1CCC(c2ccc(-c3ccc(Nc4ccc(C(F)(F)F)nc4)cn3)cc2)CC1 (configuration not stated)	–	18.6 µM (active)
NC1CCN(c2cccc(Cl)n2)CC1	92.9% (inactive)	–
NC(=O)CCCCC1CCSS1 (configuration not stated)	86.5% (inactive)	–
c1ccc2c(CC3=NCCN3)cccc2c1	–	11.9 µM (active)
